Records with an inconclusive call do not appear. Active and inactive are the calls of the source. Calls come from the whole dose curve; as a rule, active = well fitted inhibition curve with a large enough effect; inconclusive = small, poorly fitted or top-dose-only effect; inactive = flat fitted curve, though single readings scatter.

In PubChem BioAssay (NCATS) one finds Potency data, which are given here for 23 compounds.

Holding throughout (assay): qHTS profiling for inhibitors of Plasmodium falciparum proliferation (AID 504749); note: nearly all actives have a fitted effect of over 60% in size
Common to all, as to conditions: P. falciparum in erythrocytes, SYBR Green DNA, 72 h; series mostly up to 28.7 µM
On the technique in general: qHTS replaces the single test concentration by a dilution series.

The subject of experiment [1] is JCK. The gist of the method:
(§1)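 Readout was DNA-dye fluorescence from lysed cultures, ex 485/em 535 nm. Parasitized red cells had grown 72 h with compound; data scaled between 0.29 uM artemisinin and DMSO wells and corrected using vehicle-only plates.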

Experiment [2] concerns N140. Put shortly:
as §1

Experiment [3] has as its system P93_24. Put shortly:
as §1

For experiment [4], the system named is P94_40. Put shortly: as §1
Experiment [5] deals with PAD. The gist of the method: as §1
Experiment [6] concerns PC15. The gist of the method:
as §1

In experiment [7] the test system is PC26. The gist of the method: as §1
Experiment [8] has as its system PC49. The gist of the method: as §1
In experiment [9] the test system is SC27B. The gist of the method: as §1
In experiment [10] the test system is TAB109. The gist of the method: as §1
Potency is the fitted concentration of half-maximal effect.

With `C[C@H](O)C(=O)Nc1c(I)c(C(=O)NC(CO)CO)c(I)c(C(=O)NC(CO)CO)c1I`, the Potency result in [1], in experiment [2], in experiment [3], in experiment [4], in experiment [5] and in experiment [6] was “inactive” each time. For the same compound, the Potency result in experiment [7], in [8], in experiment [9] and in experiment [10] was “inactive” each time.

Consider `CCC(C(=O)OCCN(CC)CC)c1ccccc1` (stereo unspecified), for which the Potency result in experiment [1], in experiment [2], in experiment [3], in [4], in experiment [5] and in experiment [6] was “inactive” throughout. The Potency result in experiment [7], in [8], in experiment [9] and in experiment [10] was “inactive” throughout.

As to `Cc1c(C)n(Cc2ccccc2)c2ccc(C(=O)OCCN(C)C)cc12`, the Potency result in experiment [1], in [2], in experiment [3], in experiment [4], in experiment [5] and in experiment [6] was “inactive” throughout. The Potency result in experiment [7], in [8], in experiment [9] and in [10] was “inactive” each time.

Regarding `C[C@@H]1C(=O)NC2=Nc3cccc(Cl)c3CN21`, the Potency entry in experiment [1], in [2], in experiment [3], in experiment [4], in experiment [5] and in experiment [6] was “inactive” in each case. For the same compound, the Potency entry in experiment [7], in experiment [8], in experiment [9] and in experiment [10] was “inactive” in each case.

Regarding `CCCCCCCCCCOCC(O)CN` (stereo unspecified), the Potency result in experiment [1] is “inactive”.

Consider `Cc1cccn2c(=O)c(-c3nnn[nH]3)cnc12`, for which the Potency result in experiment [1], in experiment [2], in experiment [3], in experiment [4], in experiment [5] and in [6] was “inactive” in each case. In addition, the Potency result in [7], in [8], in experiment [9] and in experiment [10] was “inactive” throughout.

For the compound `C[N+]1(CCCCC[N+]2(C)CCCC2)CCCC1`, the Potency result in experiment [1], in experiment [2], in experiment [3], in [4], in experiment [5] and in [6] was “inactive” in each case. For the same compound, the Potency entry in [7], in experiment [8], in experiment [9] and in experiment [10] was “inactive” throughout.

As for `Cc1ncc(CSSCc2cnc(C)c(O)c2CO)c(CO)c1O`, the Potency result in [1], in experiment [2], in experiment [3], in experiment [4], in experiment [5] and in experiment [6] was “inactive” throughout. Moreover, the Potency entry in [7], in [8], in [9] and in experiment [10] was “inactive” in each case.

For `COc1cc(NS(C)(=O)=O)ccc1Nc1c2ccccc2nc2ccccc12`, the Potency in experiment [1] is 3.55 µM (active); in experiment [2], 2 µM (active); in experiment [3], 3.16 µM (active); in experiment [4], 2.51 µM (active); in experiment [5], 1.41 µM (active); in experiment [6], 2.82 µM (active). Besides, the Potency in [7] is 5.36 µM (active); in [8] it was 3.16 µM (active); in [9], 2.24 µM (active); in [10] it was 3.16 µM (active).

Regarding `CCN1CCC[C@H]1CNC(=O)c1c(OC)ccc(Br)c1OC`, the Potency entry in [1], in experiment [2], in experiment [3], in experiment [4], in experiment [5] and in experiment [6] was “inactive” in each case. Also, the Potency result in experiment [7], in [8], in [9] and in experiment [10] was “inactive” each time.

`CN(C)/N=N/c1nc[nH]c1C(N)=O`: the Potency entry in experiment [1], in experiment [2], in experiment [3], in experiment [4], in experiment [5] and in [6] was “inactive” each time. The Potency result in [7], in [8], in experiment [9] and in [10] was “inactive” each time.

`Cc1c(N(C)CS(=O)(=O)O)c(=O)n(-c2ccccc2)n1C`: the Potency entry in experiment [1], in experiment [2], in [3], in [4], in experiment [5] and in experiment [6] was “inactive” in each case. Besides, the Potency entry in [7], in experiment [8], in [9] and in experiment [10] was “inactive” in each case.

Consider `Cc1c(C)n(CCN(C)C)c2ccc(C(=O)OCCN(C)C)cc12`, for which the Potency result in [1], in experiment [2], in experiment [3], in [4], in experiment [5] and in experiment [6] was “inactive” throughout. The Potency entry in experiment [7], in experiment [8], in [9] and in experiment [10] was “inactive” throughout.

Regarding `O=C(OCCOCCO)c1ccccc1Nc1cccc(C(F)(F)F)c1`, the Potency result in experiment [1], in experiment [2], in experiment [3], in experiment [4], in experiment [5] and in experiment [6] was “inactive” in each case. Moreover, the Potency result in experiment [7], in experiment [8], in [9] and in experiment [10] was “inactive” throughout.

In the case of `CC(=O)OCC(=O)NCCCOc1cccc(CN2CCCCC2)c1`, the Potency result in experiment [1], in [2], in experiment [3], in experiment [4], in experiment [5] and in [6] was “inactive” each time. For the same compound, the Potency result in [7], in experiment [8], in experiment [9] and in experiment [10] was “inactive” in each case.

Take `CCOc1ccc(NC(=O)CC(C)O)cc1` (stereo unspecified): the Potency result in experiment [1], in [2], in experiment [3], in experiment [4], in experiment [5] and in experiment [6] was “inactive” throughout. The Potency result in experiment [7], in experiment [8], in [9] and in [10] was “inactive” throughout.

With `CCOC(=O)OC(C)OC1=C(C(=O)Nc2ccccn2)N(C)S(=O)(=O)c2ccccc21` (stereo unspecified), the Potency result in [1], in [2], in experiment [3], in experiment [4], in experiment [5] and in [6] was “inactive” in each case. Further, the Potency entry in experiment [7], in experiment [8], in experiment [9] and in experiment [10] was “inactive” throughout.

For the compound `COc1ccc(/C=C/C(=O)c2ccc(OC)cc2OC)cc1`, the Potency in [1] is 8.91 µM (active); in [2], 11.2 µM (active); in experiment [3] it was 8.91 µM (active); in experiment [4], 10 µM (active); in experiment [5], 10 µM (active); in experiment [6], 7.08 µM (active). Moreover, the Potency in experiment [7] is 7.57 µM (active); in [8], 5.62 µM (active); in experiment [9], 10 µM (active); in experiment [10], 7.08 µM (active).

Turning to `Cc1ccnc(NS(=O)(=O)c2ccc(N)cc2)n1`, the Potency result in experiment [1], in experiment [2], in experiment [3], in experiment [4], in experiment [5] and in experiment [6] was “inactive” in each case. The Potency entry in experiment [7], in experiment [8], in experiment [9] and in [10] was “inactive” throughout.

`COc1cccc(CCc2ccccc2OCC(CN(C)C)OC(=O)CCC(=O)O)c1` (stereo unspecified): the Potency in [1] was 10 µM (active); in [2] it was 2.82 µM (active); in [3] it was 4.47 µM (active); in experiment [4], 4.47 µM (active); in experiment [5] it was 3.55 µM (active); in experiment [6], 5.01 µM (active). The Potency was 3.79 µM (active) in [7], 3.16 µM (active) in experiment [8], 5.01 µM (active) in experiment [9] and 4.47 µM (active) in [10].

Take `O=C(Nc1ccc(Cl)c(Cl)c1)C1CC1`: the Potency result in experiment [1], in experiment [2], in [3], in experiment [4], in [5] and in experiment [6] was “inactive” throughout. Further, the Potency result in experiment [7], in [8], in [9] and in experiment [10] was “inactive” in each case.

With `CCN1CCCC1=O`, the Potency result in [1], in experiment [2], in [3], in experiment [4], in [5] and in [6] was “inactive” in each case. The Potency entry in experiment [7], in experiment [8], in experiment [9] and in experiment [10] was “inactive” throughout.

In the case of `C1CCc2nnnn2CC1`, the Potency result in experiment [1], in experiment [2], in experiment [3], in [4], in experiment [5] and in experiment [6] was “inactive” throughout. For the same compound, the Potency result in experiment [7], in experiment [8], in experiment [9] and in [10] was “inactive” throughout.
